# Source: PubChem BioAssay (National Center for Advancing Translational Sciences (NCATS))
# GALK inh: qHTS Assay for Inhibitors of Human Galactokinase (GALK): NCGC Sytravon Library Screen | AID 1347072, 2019 | Potency, µM (top dose mostly 57.5 µM), without a hit: top-dose activity, negative = inhibition, actives largely listed as inhibitors | 44,000 tested, under 10 active | recombinant GALK, Kinase-Glo ATP luminescence, 1 h;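 further: plate controls were full GALK reaction for no effect and reaction lacking GALK for full effect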
#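 Human GALK (5 nM) was incubated with 35 uM ATP and 100 uM galactose in 20 mM HEPES pH 8.0 with MgCl2, NaCl, DTT and BSA for 1 h at room temperature. Remaining ATP was measured by Kinase-Glo Plus luminescence.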
# NTMT1 inhibitor: Primary qHTS for Inhibitors of N-terminal methyltransferase 1 (NTMT1): MTaseGlo Assay | AID 1645870, 2021 | Potency, µM (titrated, usually from 114 µM), without a hit: at the top dose activity change, negative = inhibition, usual class: inhibitors | N-terminal Xaa-Pro-Lys N-methyltransferase 1 (Homo sapiens), Q9BV86 | 2.5% of 59,000 active | NTMT1 MTase-Glo SAH luminescence, purified enzyme;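 further: potency means the concentration at half of the fitted maximal effect; plate controls were DMSO vehicle for no effect and no enzyme for full effect; nearly all actives have a fitted effect of over 65% in size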
# Target sequence (Q9BV86 whole entry, looked up): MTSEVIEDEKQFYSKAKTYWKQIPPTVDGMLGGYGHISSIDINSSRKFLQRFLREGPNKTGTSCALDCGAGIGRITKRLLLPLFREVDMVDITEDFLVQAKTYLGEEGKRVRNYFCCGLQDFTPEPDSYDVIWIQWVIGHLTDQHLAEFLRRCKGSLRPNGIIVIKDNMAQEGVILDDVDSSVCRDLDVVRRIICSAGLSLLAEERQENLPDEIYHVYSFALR
# HTT promoter inh: Primary qHTS for Identification of Small Molecule Inhibitors of Huntingtin Promoter Activity; AID 1508623, 2021; Potency, µM (highest dose often 57.5 µM), inactives show at the top dose activity change, negative = inhibition, actives largely listed as inhibitors; HEK293 HTT promoter firefly luciferase reporter, 24 h; 0.93% of 48,000 active; further: potency means the concentration at half of the fitted maximal effect; nearly all actives have a fitted effect of over 50% in size
#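 Firefly luciferase signal from promoter-reporter HEK293 cells was scaled between vehicle (0%) and zero RLU (-100%). Compounds were tested at final concentrations of up to 57.5 uM over 24 h at 37 degrees C. PTC124 at 50 uM final served as control inhibitor.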
# HTT-AS promoter: Primary qHTS for Identification of Small Molecule Activators of Huntingtin-Antisense Promoter Activity | Potency, µM (highest dose often 57.5 µM), for the others: at the highest dose activity change, positive = activation, most hits filed as activators | 0.24% of 48,000 active | HEK293 HTT-AS promoter firefly luciferase reporter, 24 h; response scale: percent change from vehicle, -100% = no light | AID 1508624, 2021; further: potency means the concentration at half of the fitted maximal effect; nearly all actives have a fitted effect of over 55% in size
#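 Firefly luciferase signal from promoter-reporter HEK293 cells was scaled between vehicle (0%) and zero RLU (-100%). Compounds were tested at final concentrations of up to 57.5 uM over 24 h at 37 degrees C. PTC124 at 50 uM final served as control inhibitor.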
# FH mod: Identification of activators of human fumarate hydratase by quantitative high-throughput screening. Fumarate hydratase, mitochondrial (Homo sapiens), P07954. FH coupled MDH/diaphorase resazurin fluorescence, 15 min. Potency, µM (titrated, usually from 79.9 µM), for inactives: at the top dose activity change, negative = inhibition, actives largely listed as inhibitors. 0.22% of 54,000 active. AID 1347055, 2019; further: potency means the concentration at half of the fitted maximal effect; on the % scale 0 is the no-effect control and ±100 the full control effect; the screen sought activators but most active calls are inhibition curves; nearly all actives have a fitted effect of over 45% in size
# DYRK1A KinaseGlo: Assay for Inhibitors of Dual-Specificity Tyrosine-(Y)-Phosphorylation Regulated Kinase 1A (Kinase-Glo assay). shares compounds with NTMT1 inhibitor. recombinant DYRK1A, Kinase-Glo ATP depletion luminescence. Potency, µM (series often up to 76.9 µM), for inactives: at the highest dose activity change, negative = inhibition, most hits filed as inhibitors. 80% of 100 active. AID 2705, 2010
# CLK4 inh: Confirmation Assay for Inhibitors of CDC-like Kinase 4 (Kinase-Glo Assay): SAR round 2 | shares compounds with NTMT1 inhibitor | recombinant Clk4, Kinase-Glo ATP luminescence, 4.5 h | Potency, µM (top dose mostly 76.9 µM), for the others: at the highest dose activity, negative = inhibition, actives largely listed as inhibitors | 90% of 90 active | AID 493204, 2011
# Sfp PPTase inh: qHTS Assay for Inhibitos of Bacillus subtilis Sfp phosphopantetheinyl transferase (PPTase): Chemistry Optimization Followup; shares compounds with NTMT1 inhibitor; purified Sfp PPTase enzyme activity, qHTS; Potency, µM (series often up to 114 µM), without a hit: top-dose activity change, negative = inhibition, most hits filed as inhibitors; 78% of 230 active; AID 540350, 2011
# Bsub HM489 growth: qHTS for Inhibitos of Bacillus subtilis Sfp phosphopantetheinyl transferase (PPTase): Chemistry Optimization Followup in B. Subtilis HM489; shares compounds with NTMT1 inhibitor; B. subtilis HM489 (acpS-) growth, BacTiter-Glo, 5 h; Potency, µM (titrated, usually from 114 µM), for the others: at the highest dose activity change, negative = inhibition, actives largely listed as inhibitors; 50% of 220 active; AID 540353, 2011
# Sfp gel opt: Gel-Based Assay for Inhibitos of Bacillus subtilis Sfp phosphopantetheinyl transferase (PPTase): Chemistry Optimization Followup; shares compounds with NTMT1 inhibitor; purified Sfp PPTase, gel-based product detection; Potency, µM (titrated, usually from 250 µM), for the others: at the highest dose activity change, negative = inhibition, usual class: inhibitors; 54% of 220 active; AID 540355, 2011
# Sfp SAR2: qHTS Assay for Inhibitors of Bacillus subtilis Sfp phosphopantetheinyl transferase (PPTase): SAR Round 2; 87% of 230 active; AID 602370, 2012; purified Sfp enzyme, PPTase activity, qHTS; shares compounds with NTMT1 inhibitor; Potency, µM (top dose mostly 57.1 µM), for the others: at the top dose activity change, negative = inhibition, most hits filed as inhibitors
# HSD17B4 counter: Extended Characterization of HPGD Inhibitors: Counterscreen Against HSD17b4; shares compounds with NTMT1 inhibitor; purified HSD17B4, estradiol/NAD+, NADH fluorescence; Potency, µM (titrated, usually from 57.1 µM), without a hit: top-dose activity change, negative = inhibition, actives largely listed as inhibitors; 10% of 230 active
# ALDH1A1 inh: Extended Characterization of HPGD Inhibitors: Counterscreen Against ALDH1A1; shares compounds with NTMT1 inhibitor; AID 743195, 2013; recombinant ALDH1A1, NADH fluorescence, propionaldehyde/NAD+; Potency, µM (top dose mostly 57.1 µM), inactives show at the highest dose activity change, negative = inhibition, usual class: inhibitors; 93% of 230 active
# Target sequence (P00352 whole entry, looked up): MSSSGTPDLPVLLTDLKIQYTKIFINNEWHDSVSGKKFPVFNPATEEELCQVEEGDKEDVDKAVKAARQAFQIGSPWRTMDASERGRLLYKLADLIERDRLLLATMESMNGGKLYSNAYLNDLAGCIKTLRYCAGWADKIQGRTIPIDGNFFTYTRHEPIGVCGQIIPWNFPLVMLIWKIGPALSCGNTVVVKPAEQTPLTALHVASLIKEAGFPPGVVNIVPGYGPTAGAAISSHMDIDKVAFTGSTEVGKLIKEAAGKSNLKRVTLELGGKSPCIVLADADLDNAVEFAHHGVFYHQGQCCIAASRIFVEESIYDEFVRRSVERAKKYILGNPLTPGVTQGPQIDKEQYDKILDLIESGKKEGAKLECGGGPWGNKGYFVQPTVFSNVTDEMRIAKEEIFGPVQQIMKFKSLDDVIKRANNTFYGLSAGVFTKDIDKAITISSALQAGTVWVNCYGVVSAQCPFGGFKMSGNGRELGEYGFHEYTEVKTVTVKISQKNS
# An asterisk follows results filed as active; ? = inconclusive; nt = no result shown; [ ] = another dose, or the depositor's remark. Hits are enriched below; roughly 2.5% of the tested compounds scored in any of these assays. The call rests on the fitted dose curve; in most records, active means well fitted curve in the direction sought with a large enough effect; inconclusive means small, poorly fitted or top-dose-only effect, or another doubt; inactive means no such curve, though single readings can be large; an effect the other way counts as inactive or inconclusive.
SMILES,GALK inh,NTMT1 inhibitor,HTT promoter inh,HTT-AS promoter,FH mod,Sfp PPTase inh,Bsub HM489 growth,Sfp gel opt,Sfp SAR2,HSD17B4 counter,ALDH1A1 inh,others
Cc1ccc(-c2ccc(CNc3nc(-c4ccccc4C(C)C)ncc3F)cc2)cn1,nt,11%,nt,nt,nt,nt,nt,nt,nt,nt,nt,
FC1(F)Oc2ccc(-c3ccc4ncnc(NCc5cccs5)c4c3)cc2O1,nt,6%,nt,nt,nt,nt,nt,nt,nt,nt,nt,DYRK1A KinaseGlo=?
Cc1cc(C)nc(NC(=S)N2CCN(c3cc(C#N)cc(C#N)c3)CC2)c1,nt,?,nt,nt,nt,2.4µM*,93%,-73%,0.65µM*,-13%,17µM*,
N#Cc1ccc(-c2ccc(=O)n(CC(=O)NCCc3ccccc3)n2)cc1,nt,17%,nt,nt,nt,nt,nt,nt,nt,nt,nt,
Cc1cc(-c2ccccc2)nc2c(C(=O)Nc3ccc(Cl)c(Cl)c3)cnn12,nt,-8%,nt,nt,nt,nt,nt,nt,nt,nt,nt,
Cc1cc(C)nc(NC(=S)N2CCN(c3ncnc4sccc34)CC2)c1,nt,-21%[57.5 µM],nt,nt,nt,5.9µM*,?,40µM*,1.8µM*,-24%,9.6µM*,
Cc1ccnc(NC(=S)N2CCN(c3ccc(Br)cc3)CC2)c1,nt,?,nt,nt,nt,5.9µM*,24µM*,7.9µM*,1.8µM*,-13%,3.4µM*,
Cc1nc(NC(=O)N2CCC[C@H]2C(N)=O)sc1-c1ccnc(C(C)(C)C(F)(F)F)c1,nt,?,nt,nt,29%,nt,nt,nt,nt,nt,nt,
CCOc1ccc(/C=C/C(=O)Nc2sc3c(c2C(=O)OC)CCCC3)cc1,-1%,4%,16%,4%,3%,nt,nt,nt,nt,nt,nt,
Cc1ccnc(NC(=O)N2CCN(c3cccc(C(F)(F)F)c3)CC2)c1,nt,2%,nt,nt,nt,0%,?,-5%,-24%,-14%,11µM*,
Cc1cc(C)nc(NC(=S)N2CCN(c3cc(F)cc(F)c3)CC2)c1,nt,nt,nt,nt,nt,6.6µM*,37µM*,10µM*,1.3µM*,nt,nt,
Cc1csc(CNc2ncnc3ccc(-c4ccc(C(C)O)o4)cc23)n1 (stereo unspecified),nt,?,nt,nt,nt,nt,nt,nt,nt,nt,nt,CLK4 inh=1µM*
Cc1cncc(NC(=S)N2CCN(c3cccc(C(F)(F)F)c3)CC2)c1,nt,?,nt,nt,nt,?,-13%,?,?,-30%,-114%,
CC(=O)Nc1sc2c(c1-c1ccc3c(c1)OCCCO3)CCNC2,nt,-1%,nt,nt,nt,nt,nt,nt,nt,nt,nt,
CC(=O)Nc1ccc(-c2nnc(SCC(=O)c3ccc([N+](=O)[O-])cc3)o2)cc1,-4%,5%,-15%,6%,-10%,nt,nt,nt,nt,nt,nt,
C[C@@H](O)c1ccc(-c2ccc3ncnc(NCc4cccs4)c3c2)o1,nt,-10%[57.5 µM],nt,nt,nt,nt,nt,nt,nt,nt,nt,CLK4 inh=1.5µM*
COc1cccc(Nc2ncc3ncc(=O)n(C)c3n2)c1,nt,nt,nt,nt,nt,nt,nt,nt,nt,nt,nt,CLK4 inh=0.92µM*
O=C(C[C@@H]1C/C=C\CCC(=O)O[C@H](c2ccccc2)CNC1=O)NCc1ccc(Cl)cc1,nt,17%,nt,nt,nt,nt,nt,nt,nt,nt,nt,
O=C1Nc2ccc(S(=O)(=O)Nc3ccccc3O)c3cccc1c23,2%,-20%,-9%,3%,?,nt,nt,nt,nt,nt,nt,
Cc1noc(C)c1S(=O)(=O)N1CCC(C(=O)N2CCN(c3cccc(C(F)(F)F)c3)CC2)CC1,-6%,0%,?,-33%,-16%,nt,nt,nt,nt,nt,nt,
COc1cccc(Nc2ncc3nc(-c4cn(C)c5ccccc45)c(=O)n(CCC#N)c3n2)c1,nt,nt,nt,nt,nt,nt,nt,nt,nt,nt,nt,CLK4 inh=?
Cc1cc(C)nc(NC(=S)N2CCN(c3ccc(Cl)c(Cl)c3Cl)CC2)c1,nt,?,nt,nt,nt,2.4µM*,7.4µM*,?,0.73µM*,-23%,19µM*,
Cc1ccnc(CC(=S)N2CCN(c3cccc(C(F)(F)F)c3)CC2)c1,nt,0%,nt,nt,nt,24µM*,?,10µM*,?,?,9.6µM*,
Cc1cc(C)nc(NC(=S)N2CCN(c3ccc4ncccc4c3[N+](=O)[O-])CC2)c1,nt,?,nt,nt,nt,5.9µM*,-21%,-59%,2.9µM*,-16%,19µM*,
c1coc(-c2ccc3ncnc(NCc4cccs4)c3c2)c1,nt,-14%,nt,nt,nt,nt,nt,nt,nt,nt,nt,DYRK1A KinaseGlo=6.5µM*
CC(C)C[C@H](C(=O)O)c1cc(-c2ccc(C(F)(F)F)cc2)cc(-c2ccc(C(F)(F)F)cc2)c1,nt,-17%[57.5 µM],nt,nt,?,nt,nt,nt,nt,nt,nt,
